Measured values as given in PubChem BioAssay AID894 (National Center for Advancing Translational Sciences (NCATS), 2007).
Where “and” joins values, the source holds several entries; their conditions need not be identical. Equal entries are not always repeated. In all, about 150,000 compounds went through this assay and about 6,500 (4.3%) were called active. About 12% were inconclusive and are not listed. The sample as a whole holds a higher share of actives than the screen did. Some structures have more than one record in an assay (separate samples or runs), and their calls can disagree. Values without a mark were called inactive. Calls follow the shape of the dose curve; as a rule, active = well fitted inhibition curve with a large enough effect (not every such curve was filed as active); inconclusive = small, poorly fitted or top-dose-only effect, or another doubt; inactive = no such curve, though single readings can be large or run the other way.

Target: 15-hydroxyprostaglandin dehydrogenase [NAD(+)] (Homo sapiens) (UniProt P15428)
Sequence (P15428 whole entry, looked up): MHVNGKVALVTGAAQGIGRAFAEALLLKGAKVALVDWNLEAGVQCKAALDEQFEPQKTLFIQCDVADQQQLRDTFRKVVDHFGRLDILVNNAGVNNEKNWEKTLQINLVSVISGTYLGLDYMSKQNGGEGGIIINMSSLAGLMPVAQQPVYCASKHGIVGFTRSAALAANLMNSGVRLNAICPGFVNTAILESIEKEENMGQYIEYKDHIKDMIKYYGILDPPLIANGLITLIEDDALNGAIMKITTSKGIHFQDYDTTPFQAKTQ
Experiment: qHTS Assay for Inhibitors of HPGD (15-Hydroxyprostaglandin Dehydrogenase)
Conditions: purified HPGD, NADH fluorescence kinetic, PGE2 substrate; activity change, negative = inhibition: hits give low values
In short: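 20 nM HPGD preincubated 15 min at room temperature with compound in 50 mM Tris-HCl pH 8, 0.01% Tween 20. Started with 1 mM NAD+ and 30 uM prostaglandin E2; NADH fluorescence (360/450 nm) read 5 times over 30-s intervals, last minus first.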
% is scaled to controls: 0 for no effect and ±100 for the full control effect; potency is read from the fitted curve at half-maximal effect.

Point of comparison: `CCCCOc1ccc(C(=O)N/C(=C/C=C/c2ccccc2)C(=O)N2CCOCC2)cc1`, activity change, negative = inhibition -16%. Against it:
- COc1ccc(C(=O)CSc2nnc(NC(=O)C3CC(=O)N(c4cccc(OC)c4)C3)s2)cc1 (centres undefined) — higher, -4.45%
- CCOC(=O)c1cnc(SCC(=O)Nc2cccc(OC)c2)nc1N — higher, -14.8%
- COC(=O)c1cn(-c2ccccc2)nc1-c1cccnc1 — higher, -1.05%
- CCOC(=O)c1csc(NC(=O)Nc2cccc(OC)c2)n1 — higher, -6.02%
- COC(=O)C1=C(C)N(C)C(=S)NC1c1ccccc1 (centres undefined) — higher, -10.8%
- Cc1ccc(CC2S/C(=C(/C#N)C(=O)N3CCOCC3)N(c3ccccc3)C2=O)cc1 (centres undefined) — higher, -13.9%
- CN(C)C(=O)c1ccc2c(c1)C1C3CCC(C3)C1C(c1ccccc1)N2 (centres undefined) — higher, -9.73%
- c1nnc2c3c4c(sc3ncn12)CCC4 — lower, -16.5%
- N=c1c2c3c(sc2ncn1N)CCCCC3 — higher, -10.1%
- CCOC(=O)/C(=N\Nc1cc(Cl)ccc1Cl)N1CCN(C)CC1 — higher, -8.38%
- COc1cccc(C(=O)Nc2cc3c(cc2Br)OCCCO3)c1 — higher, -9.03%
- FC(F)(F)Oc1ccc(NC(=S)NCc2ccccc2)cc1 — higher, -11.2%
- COC(=O)Cc1ccc(NC(=S)NCc2ccc(Cl)cc2)cc1 — higher, -8.96%
- Cc1c(Cl)c([N+](=O)[O-])nn1CCCC(=O)NC(C)c1ccccc1 (centres undefined) — higher, -2.71%
- Cc1cc(C(=O)Nc2c(C)nn(Cc3ccccc3)c2C)on1 — higher, -12.9%
- COC(=O)c1ccc(COC(=O)c2c(C)nn(Cc3ccccc3Cl)c2Cl)o1 — lower, -23%
- O=C(COC(=O)[C@H](Cc1ccccc1)NC(=O)c1cccs1)Nc1cc(F)ccc1F — higher, 2.87%
- Cc1cc(=O)n2nc(N3CCCC(C(=O)NCCC4=CCCCC4)C3)sc2n1 (centres undefined) — higher, -11.9%
- Cn1nnc2cc(C(=O)NCCC3=CCCCC3)ccc21 — lower, -28.7%
- C=CC1=C2C=C(C3CC3)N(CC(C)C)C=C2C(=O)C(C)(OC(=O)c2ccco2)C1=O (centres undefined) — higher, -3.22%
- Cc1nn(C)cc1/C=C1\CCC/C(=C\c2cn(C)nc2C)C1=O — lower, -27.5%
- O=C1NC(c2ccc(-c3ccccc3[N+](=O)[O-])o2)C(C(=O)c2ccc(Cl)cc2)C(O)(C(F)(F)F)N1 (centres undefined) — higher, -3.47%
- C#CCCCc1nc2ccccc2c(=O)n1N — higher, -10.2%
- COc1cc(CN2CC(C)CC(C)C2)cc([N+](=O)[O-])c1O (centres undefined) — lower, -17.1%
- Cc1ccc(NC(=S)NC(=O)/C=C/c2ccc(Cl)cc2)cc1 — lower, -18.9%
- CC(NC(=O)COC(=O)C1CCN(S(=O)(=O)c2ccccc2C(F)(F)F)CC1)c1ccccc1 (centres undefined) — higher, -6.33%
- CC1(OC(=O)c2ccc(Cl)nc2)C(=O)Cc2cc(-c3ccsc3)ncc2C1=O (centres undefined) — higher, 2.16%
- O=C(NCCN1CCOCC1)c1cc(Sc2cccc(Cl)c2)nc2ccccc12 — higher, -1.7%
- O=C(NC(=S)Nc1cc(C(F)(F)F)ccc1N1CCOCC1)c1ccc(-c2cccc(Cl)c2)o1 — higher, -5.6%
- CCC(=O)/C=C1\Sc2ccccc2N1CC — lower, -16.1%
- CCN1C(=O)/C(=C\N2CCN(c3ccccc3)CC2)SC1=S — lower, -18.6%
- COc1ccc(C)cc1NC(=O)C(OC(=O)c1cccc(S(=O)(=O)N(C)c2ccccc2)c1)c1ccccc1 (centres undefined) — lower, -17.6%
- CC(=O)c1c(N2CCN(c3ccc(F)cc3)CC2)nc(=S)n(-c2ccccc2)c1C — higher, -7.92%
- O=[N+]([O-])c1ccc(N2CCNCC2)cc1NCc1cccnc1 — lower, -18.8%
- O=C1OC(OC(=O)c2ccccc2Br)C(N2CCOCC2)=C1Cl (centres undefined) — higher, -15.3%
- COc1ccc(OCc2ccc(-c3nc4ccccc4c(=O)n3N)o2)cc1 — higher, -2.6%
- O=C(CCn1c(SCC(=O)c2ccccc2)nc2ccccc2c1=O)NCc1ccc(F)cc1 — higher, -4.59%
- O=C(CSc1nc2ccccc2[nH]1)Nc1nc(-c2ccccc2)c(-c2ccccc2)o1 — lower, -28.7%
- O=C(CN1C(=O)/C(=C\c2ccccc2F)SC1=S)Nc1nc2ccccc2s1 — lower, -21.2%
- O=C(Nc1ccc(Cl)cc1)c1ccsn1 — lower, -18.4%
- CC(=O)Nc1cc(C(=O)O)ccc1S(=O)(=O)c1ccc(Cl)cc1 — higher, -9.11%
- Cc1ccccc1Nc1nc(N)nc(CSc2ccccc2)n1 — higher, -2.99%
- COc1ccc(-n2c(C)cc(C(=O)CN3C(=O)NC4(CCc5ccccc54)C3=O)c2C)cc1 (centres undefined) — higher, -8.92%
- COc1cc(/C=C/C(=O)O)cc(S(=O)(=O)Nc2ccccc2SC)c1OC — higher, -7.12%
- Cc1cc(C)n(CC(O)CN(c2ccccc2)S(=O)(=O)c2ccc3ccccc3c2)n1 (centres undefined) — higher, -6.52%
- Cc1ccc(N(CC(O)CN2CCCC2)S(=O)(=O)c2ccccc2)cc1 (centres undefined) — higher, -2.29%
- CCCn1c(C(O)c2ccc(OCC)cc2)nc2ccccc21 (centres undefined) — higher, -9.25%
- CCCCCCOC(=O)NCC(O)c1ccccc1 (centres undefined) — lower, -19.8%
- Cc1nn(-c2ccccc2)c(C)c1NC(=O)CCl — higher, -8.71%
- Cc1cc(NC(=O)Nc2ccccc2)n(-c2ccccc2)n1 — higher, -0.703%
- CCCCNC(=O)C1CCC(CNS(=O)(=O)c2ccc(NC(C)=O)cc2)CC1 (centres undefined) — lower, -26.6%
- COc1ccc(NC(=S)NCC2CCN(c3ccc(OC)cc3)C2)cc1 (centres undefined) — higher, -3.49%
- O=C(NNC(=S)Nc1ccc(Br)cc1Cl)c1ccco1 — higher, -15.2%
- Cc1ccsc1C(=O)N/N=C/c1ccc([N+](=O)[O-])cc1 — higher, -12.4%
- CNC(=S)NNC(=O)c1sccc1OCc1ccccc1 — higher, 1.03%
- Cc1ccc(NC(=O)O[C@@H]2C(=O)c3cc(Br)ccc3O[C@H]2c2ccc3c(c2)OCO3)cc1Br — higher, -8.38%
- O=C(Nc1ccccc1)OCc1cc(-c2ccc(Cl)cc2)on1 — higher, -7.01%
- O=C1c2cccc3cc(Br)cc(c23)C(=O)N1Nc1ccccc1 — higher, -5.3%
- Cc1cc(N2CCOCC2)nc(-c2ccc(Br)cc2)n1 — higher, -7.33%
- CCC(C)NCCOCCOc1ccc(Br)cc1C (centres undefined) — higher, -6.54%
- Cc1ccc(C(=O)/C=C/Nc2ccc(S(=O)(=O)Nc3onc(C)c3C)cc2)cc1 — lower, -26.4%
- Cc1ccc(S(=O)(=O)N2CCCC2C(=O)OCc2nc3sc(C)c(C)c3c(=O)[nH]2)cc1 (centres undefined) — lower, -20.7%
- Cc1c(NS(=O)(=O)c2ccc(NC3CCCC3)c([N+](=O)[O-])c2)c(=O)n(-c2ccccc2)n1C — higher, -7.49%
- Cc1cc([N+](=O)[O-])ccc1NC1CCCC1 — lower, -16.1%
- COc1ccc(C2NC(=S)NC3=C2CCc2ccccc23)cc1OC (centres undefined) — lower, -17.9%
- Cc1nn(Cc2ccc(F)cc2)c(C)c1NC(=O)c1cccnc1Cl — higher, -10.3%
- COc1cccc(CNCCc2c[nH]c3ccccc23)c1OCc1ccccc1F — higher, -4.46%
- CCOc1cc(/C=N/O)ccc1OCc1ccccc1F — higher, -1.63%
- CCOc1ccc(/C=N/NC(=O)C(C)Sc2ccccn2)cc1OCC (centres undefined) — lower, -18.1%
- COc1ccc(/C=C/C(=O)c2ccc(NS(=O)(=O)c3ccc(C)cc3)cc2)cc1O — lower, -19.9%
- COc1ccc(N2C(=O)CC(SC(C)C)C2=O)cc1 (centres undefined) — higher, -4.33%
- CCOC(=O)c1ccc(N2C(=O)CC(Sc3nc(O)c(CC)c(=O)[nH]3)C2=O)cc1 (centres undefined) — higher, -10.7%

In the case of `COC(=O)c1sc(=S)n(-c2ccccc2)c1N`, the Potency is reported as 14.1 µM (active).
For `CCOC(=O)c1sc(=S)n(-c2cccc(OC)c2)c1N`, the Potency was 28.2 µM (active).
For `S=c1[nH]nc2c3c4c(sc3ncn12)CCCC4`, the Potency was 20 µM (active).
For `COC(=O)Cc1ccc(NC(=S)NCc2ccccc2)cc1`, the Potency was 20 µM (active).
In the case of `Cc1nn(Cc2ccccc2)c(Cl)c1C(=O)OC1CCOC1=O` (centres undefined), the Potency is reported as 15.8 µM (active).
In the case of `CC1CCCN(C(=O)c2ccc3c(c2)C(=O)N(CCC2=CCCCC2)C3=O)C1` (centres undefined), the Potency is reported as 0.891 µM (active).
With `CCn1cc(/C=C2/SC(=S)NC2=O)c(C)n1` the Potency was 17.8 µM (active).
`Cc1cc(-c2n[nH]c(=S)n2/N=C/C(Br)=C/c2ccccc2)n[nH]1` was tested, and the Potency was 3.98 µM (active).
For `S=c1[nH]nc(-c2cccnc2)n1/N=C/C(Cl)=C\c1ccccc1`, the Potency was 1.58 µM (active).
With `CCN1C(=O)/C(=C2/Sc3ccccc3N2CCCS(=O)(=O)O)SC1=S` the Potency was 20 µM (active).
For `Cc1ccc(C(=O)CSc2nc3ccccc3c(=O)n2N)o1`, the Potency was 25.1 µM (active).
With `O=C(Nc1ccccc1)c1nnsc1S(=O)(=O)c1ccc(Cl)cc1` the Potency was 11.2 µM (active).
`COc1ccc([N+](=O)[O-])cc1N(CC(O)Cn1nnc2ccccc21)S(=O)(=O)c1ccc(C)cc1` (centres undefined) was tested, and the Potency was 28.2 µM (active).
For `CCCCCC(O)c1cccc(OCc2ccc3ccccc3n2)c1` (centres undefined), the Potency was 14.1 µM (active).
With `Cc1nn(-c2ccccc2)c(Cl)c1C(=O)Nc1ccccc1` the Potency was 14.1 µM (active).
`Cc1ccc(/C=N/NC(=O)c2sccc2OCc2ccc(F)cc2)cc1` was tested, and the Potency was 31.6 µM (active).
With `O=C1C=C(c2ccc(Cl)cc2)C(=O)N1Nc1ccccc1` the Potency was 22.4 µM (active).
With `Cc1cc(C=O)c(C)n1-c1ccc(NC2CCCCC2)c([N+](=O)[O-])c1` the Potency was 7.94 µM (active).
In the case of `COc1cc(/C=C2/C(=O)ON=C2C)ccc1OCc1ccccc1F`, the Potency is reported as 1.58 µM (active).
With `O=C1CC(Sc2ncn[nH]2)C(=O)N1c1ccccc1` (centres undefined) the Potency was 12.6 µM (active).

`CCCCCC(O)c1cccc(OCc2ccc3ccccc3n2)c1` (centres undefined) was tested, and the activity change, negative = inhibition was -26.2% and -5.68%.
